Key:
Assay in all cases: log2 ratio of Biotin-Ahx-Ub-VS probe labelling (fragment/DMSO); higher = less target engagement (more negative = stronger competition), active = hit call of the paper (q ≤ 0.05, log2 ratio ≤ -1)
Details in all cases: compound concentration: 200 uM; treatment time: 3 h
USP16 = USP16 (UniProt Q9Y5T5)
Summary of the method: (§1)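 The table lists average log2 ratios of fragment over vehicle, from an unpaired t-test on global-median-normalised Spectronaut label-free quantities. Proteins with ≥2 unique peptides were used. Samples were HEK293T lysate (495 µg) treated in triplicate with fragment at 200 µM or vehicle for 3 h, then with Biotin-Ahx-Ub-VS (0.5 µM final) for 1 h, with labelled DUBs NeutrAvidin-enriched and run by diaPASEF LC-MS/MS.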

USP19 = target: T1, USP19 (UniProt O94966)
T1 sequence (whole entry): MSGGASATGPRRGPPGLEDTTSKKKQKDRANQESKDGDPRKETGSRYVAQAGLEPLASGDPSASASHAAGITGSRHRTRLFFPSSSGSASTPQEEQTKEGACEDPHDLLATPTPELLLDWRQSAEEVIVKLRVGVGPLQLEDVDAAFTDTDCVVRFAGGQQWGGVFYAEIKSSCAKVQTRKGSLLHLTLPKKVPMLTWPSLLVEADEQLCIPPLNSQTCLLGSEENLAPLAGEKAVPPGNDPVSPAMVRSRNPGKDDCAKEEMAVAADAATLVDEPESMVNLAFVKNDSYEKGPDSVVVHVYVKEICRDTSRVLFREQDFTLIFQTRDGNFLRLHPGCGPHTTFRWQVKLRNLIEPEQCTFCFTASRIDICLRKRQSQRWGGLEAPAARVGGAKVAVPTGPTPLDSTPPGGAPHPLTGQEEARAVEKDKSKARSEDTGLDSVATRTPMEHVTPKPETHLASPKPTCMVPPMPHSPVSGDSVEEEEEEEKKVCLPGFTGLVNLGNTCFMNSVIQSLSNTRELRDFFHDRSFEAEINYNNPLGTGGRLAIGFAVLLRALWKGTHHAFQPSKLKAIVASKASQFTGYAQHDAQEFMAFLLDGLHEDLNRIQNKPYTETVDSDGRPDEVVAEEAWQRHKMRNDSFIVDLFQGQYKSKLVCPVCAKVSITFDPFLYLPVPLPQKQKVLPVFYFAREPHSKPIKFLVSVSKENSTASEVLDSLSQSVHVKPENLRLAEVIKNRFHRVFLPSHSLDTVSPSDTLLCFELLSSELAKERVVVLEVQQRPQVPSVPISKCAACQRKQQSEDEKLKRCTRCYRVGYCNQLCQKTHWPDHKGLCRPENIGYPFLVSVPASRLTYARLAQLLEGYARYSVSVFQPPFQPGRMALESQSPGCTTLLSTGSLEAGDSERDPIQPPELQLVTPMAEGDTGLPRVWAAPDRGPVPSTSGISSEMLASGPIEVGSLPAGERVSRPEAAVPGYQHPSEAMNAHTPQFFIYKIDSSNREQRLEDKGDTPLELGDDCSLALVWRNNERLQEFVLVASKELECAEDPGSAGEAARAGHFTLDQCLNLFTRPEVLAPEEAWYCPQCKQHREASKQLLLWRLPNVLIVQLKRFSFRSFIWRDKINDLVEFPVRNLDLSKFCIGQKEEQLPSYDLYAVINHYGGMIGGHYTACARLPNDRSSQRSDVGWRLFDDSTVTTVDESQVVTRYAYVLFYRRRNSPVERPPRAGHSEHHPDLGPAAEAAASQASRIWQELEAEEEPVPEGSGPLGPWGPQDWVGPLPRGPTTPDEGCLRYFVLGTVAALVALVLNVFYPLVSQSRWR
Summary of the method: as §1

USP24 = USP24 (UniProt Q9UPU5)
Summary of the method: as §1

USP25 = target: T2, USP25 (UniProt Q9UHP3)
T2 sequence (whole entry): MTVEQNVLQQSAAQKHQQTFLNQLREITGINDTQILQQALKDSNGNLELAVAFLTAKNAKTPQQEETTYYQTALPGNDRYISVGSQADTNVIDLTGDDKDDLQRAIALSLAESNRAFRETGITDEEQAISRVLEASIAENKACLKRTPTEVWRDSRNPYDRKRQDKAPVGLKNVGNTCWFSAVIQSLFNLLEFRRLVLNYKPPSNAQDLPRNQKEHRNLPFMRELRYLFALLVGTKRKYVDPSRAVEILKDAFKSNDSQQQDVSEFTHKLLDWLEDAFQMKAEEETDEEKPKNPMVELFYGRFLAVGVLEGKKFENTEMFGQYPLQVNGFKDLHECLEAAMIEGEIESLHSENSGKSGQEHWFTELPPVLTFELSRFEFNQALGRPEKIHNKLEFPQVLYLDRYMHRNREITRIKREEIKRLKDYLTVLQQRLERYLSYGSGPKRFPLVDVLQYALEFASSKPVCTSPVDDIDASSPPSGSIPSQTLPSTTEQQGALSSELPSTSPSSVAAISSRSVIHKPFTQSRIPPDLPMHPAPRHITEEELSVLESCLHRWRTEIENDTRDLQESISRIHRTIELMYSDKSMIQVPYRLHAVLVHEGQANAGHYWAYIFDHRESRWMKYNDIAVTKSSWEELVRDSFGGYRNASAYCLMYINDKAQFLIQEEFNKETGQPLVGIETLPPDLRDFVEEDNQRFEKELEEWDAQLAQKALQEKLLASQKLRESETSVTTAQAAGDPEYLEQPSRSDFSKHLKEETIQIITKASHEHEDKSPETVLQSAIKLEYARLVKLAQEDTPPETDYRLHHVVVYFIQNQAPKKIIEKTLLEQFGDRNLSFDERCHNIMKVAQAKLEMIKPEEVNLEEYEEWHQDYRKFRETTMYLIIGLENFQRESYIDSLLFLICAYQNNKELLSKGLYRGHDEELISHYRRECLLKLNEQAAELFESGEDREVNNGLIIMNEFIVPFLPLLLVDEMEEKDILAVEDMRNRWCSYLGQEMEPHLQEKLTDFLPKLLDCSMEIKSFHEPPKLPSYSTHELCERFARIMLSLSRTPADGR
Summary of the method: as §1

USP28 = target: T3, USP28 (UniProt Q96RU2)
T3 sequence (whole entry): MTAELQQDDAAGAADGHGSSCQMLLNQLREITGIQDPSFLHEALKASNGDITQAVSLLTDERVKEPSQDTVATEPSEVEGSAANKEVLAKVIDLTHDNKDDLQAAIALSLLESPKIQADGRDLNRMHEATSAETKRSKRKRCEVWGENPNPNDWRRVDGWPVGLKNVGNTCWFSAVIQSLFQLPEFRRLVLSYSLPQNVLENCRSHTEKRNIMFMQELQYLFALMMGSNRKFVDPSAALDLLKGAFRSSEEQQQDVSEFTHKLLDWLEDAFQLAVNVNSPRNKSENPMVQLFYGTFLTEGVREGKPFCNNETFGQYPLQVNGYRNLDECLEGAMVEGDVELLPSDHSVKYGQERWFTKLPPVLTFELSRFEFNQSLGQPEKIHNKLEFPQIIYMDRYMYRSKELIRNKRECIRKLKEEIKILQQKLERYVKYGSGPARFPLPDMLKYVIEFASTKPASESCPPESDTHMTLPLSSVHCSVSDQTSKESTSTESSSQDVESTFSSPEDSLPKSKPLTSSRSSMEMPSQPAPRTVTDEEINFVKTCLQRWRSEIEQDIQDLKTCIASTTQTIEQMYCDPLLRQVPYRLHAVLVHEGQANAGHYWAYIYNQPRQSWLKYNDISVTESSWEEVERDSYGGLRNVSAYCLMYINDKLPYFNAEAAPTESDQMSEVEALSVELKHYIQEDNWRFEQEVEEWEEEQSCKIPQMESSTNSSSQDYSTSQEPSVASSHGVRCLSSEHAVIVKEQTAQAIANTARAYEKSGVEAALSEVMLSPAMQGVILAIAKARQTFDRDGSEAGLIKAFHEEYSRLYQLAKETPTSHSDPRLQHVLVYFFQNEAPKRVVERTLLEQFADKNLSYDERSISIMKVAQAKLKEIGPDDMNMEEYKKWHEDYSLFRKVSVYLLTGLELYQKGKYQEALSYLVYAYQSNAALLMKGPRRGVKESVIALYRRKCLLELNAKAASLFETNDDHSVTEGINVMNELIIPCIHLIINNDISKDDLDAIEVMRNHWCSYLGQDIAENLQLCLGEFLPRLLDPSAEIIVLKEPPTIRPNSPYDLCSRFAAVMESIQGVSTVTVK
Summary of the method: as §1

Measured: log2 ratio of Biotin-Ahx-Ub-VS probe labelling

Sequence of USP16 (Q9Y5T5 whole entry, looked up, the tested form may be a part): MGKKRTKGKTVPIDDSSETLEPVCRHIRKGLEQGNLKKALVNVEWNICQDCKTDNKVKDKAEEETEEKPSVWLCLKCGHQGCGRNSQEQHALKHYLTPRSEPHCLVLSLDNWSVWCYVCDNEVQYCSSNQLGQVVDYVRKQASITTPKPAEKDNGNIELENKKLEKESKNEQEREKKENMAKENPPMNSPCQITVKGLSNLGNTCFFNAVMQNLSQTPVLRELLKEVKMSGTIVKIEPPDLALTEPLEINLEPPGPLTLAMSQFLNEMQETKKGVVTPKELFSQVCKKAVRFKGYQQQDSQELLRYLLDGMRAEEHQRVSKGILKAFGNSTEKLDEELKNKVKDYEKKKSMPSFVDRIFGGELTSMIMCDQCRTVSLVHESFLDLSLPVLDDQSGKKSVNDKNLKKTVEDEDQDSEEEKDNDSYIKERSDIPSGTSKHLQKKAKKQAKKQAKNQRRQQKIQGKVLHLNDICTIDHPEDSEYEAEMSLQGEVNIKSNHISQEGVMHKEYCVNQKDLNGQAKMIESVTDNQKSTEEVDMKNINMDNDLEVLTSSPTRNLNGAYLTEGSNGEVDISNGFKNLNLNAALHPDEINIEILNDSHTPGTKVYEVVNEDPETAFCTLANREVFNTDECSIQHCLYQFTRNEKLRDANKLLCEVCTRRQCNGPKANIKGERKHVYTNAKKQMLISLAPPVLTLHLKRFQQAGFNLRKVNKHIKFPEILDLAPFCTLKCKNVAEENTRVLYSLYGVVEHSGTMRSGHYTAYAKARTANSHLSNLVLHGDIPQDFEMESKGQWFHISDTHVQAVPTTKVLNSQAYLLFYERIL
Sequence of USP24 (Q9UPU5 whole entry): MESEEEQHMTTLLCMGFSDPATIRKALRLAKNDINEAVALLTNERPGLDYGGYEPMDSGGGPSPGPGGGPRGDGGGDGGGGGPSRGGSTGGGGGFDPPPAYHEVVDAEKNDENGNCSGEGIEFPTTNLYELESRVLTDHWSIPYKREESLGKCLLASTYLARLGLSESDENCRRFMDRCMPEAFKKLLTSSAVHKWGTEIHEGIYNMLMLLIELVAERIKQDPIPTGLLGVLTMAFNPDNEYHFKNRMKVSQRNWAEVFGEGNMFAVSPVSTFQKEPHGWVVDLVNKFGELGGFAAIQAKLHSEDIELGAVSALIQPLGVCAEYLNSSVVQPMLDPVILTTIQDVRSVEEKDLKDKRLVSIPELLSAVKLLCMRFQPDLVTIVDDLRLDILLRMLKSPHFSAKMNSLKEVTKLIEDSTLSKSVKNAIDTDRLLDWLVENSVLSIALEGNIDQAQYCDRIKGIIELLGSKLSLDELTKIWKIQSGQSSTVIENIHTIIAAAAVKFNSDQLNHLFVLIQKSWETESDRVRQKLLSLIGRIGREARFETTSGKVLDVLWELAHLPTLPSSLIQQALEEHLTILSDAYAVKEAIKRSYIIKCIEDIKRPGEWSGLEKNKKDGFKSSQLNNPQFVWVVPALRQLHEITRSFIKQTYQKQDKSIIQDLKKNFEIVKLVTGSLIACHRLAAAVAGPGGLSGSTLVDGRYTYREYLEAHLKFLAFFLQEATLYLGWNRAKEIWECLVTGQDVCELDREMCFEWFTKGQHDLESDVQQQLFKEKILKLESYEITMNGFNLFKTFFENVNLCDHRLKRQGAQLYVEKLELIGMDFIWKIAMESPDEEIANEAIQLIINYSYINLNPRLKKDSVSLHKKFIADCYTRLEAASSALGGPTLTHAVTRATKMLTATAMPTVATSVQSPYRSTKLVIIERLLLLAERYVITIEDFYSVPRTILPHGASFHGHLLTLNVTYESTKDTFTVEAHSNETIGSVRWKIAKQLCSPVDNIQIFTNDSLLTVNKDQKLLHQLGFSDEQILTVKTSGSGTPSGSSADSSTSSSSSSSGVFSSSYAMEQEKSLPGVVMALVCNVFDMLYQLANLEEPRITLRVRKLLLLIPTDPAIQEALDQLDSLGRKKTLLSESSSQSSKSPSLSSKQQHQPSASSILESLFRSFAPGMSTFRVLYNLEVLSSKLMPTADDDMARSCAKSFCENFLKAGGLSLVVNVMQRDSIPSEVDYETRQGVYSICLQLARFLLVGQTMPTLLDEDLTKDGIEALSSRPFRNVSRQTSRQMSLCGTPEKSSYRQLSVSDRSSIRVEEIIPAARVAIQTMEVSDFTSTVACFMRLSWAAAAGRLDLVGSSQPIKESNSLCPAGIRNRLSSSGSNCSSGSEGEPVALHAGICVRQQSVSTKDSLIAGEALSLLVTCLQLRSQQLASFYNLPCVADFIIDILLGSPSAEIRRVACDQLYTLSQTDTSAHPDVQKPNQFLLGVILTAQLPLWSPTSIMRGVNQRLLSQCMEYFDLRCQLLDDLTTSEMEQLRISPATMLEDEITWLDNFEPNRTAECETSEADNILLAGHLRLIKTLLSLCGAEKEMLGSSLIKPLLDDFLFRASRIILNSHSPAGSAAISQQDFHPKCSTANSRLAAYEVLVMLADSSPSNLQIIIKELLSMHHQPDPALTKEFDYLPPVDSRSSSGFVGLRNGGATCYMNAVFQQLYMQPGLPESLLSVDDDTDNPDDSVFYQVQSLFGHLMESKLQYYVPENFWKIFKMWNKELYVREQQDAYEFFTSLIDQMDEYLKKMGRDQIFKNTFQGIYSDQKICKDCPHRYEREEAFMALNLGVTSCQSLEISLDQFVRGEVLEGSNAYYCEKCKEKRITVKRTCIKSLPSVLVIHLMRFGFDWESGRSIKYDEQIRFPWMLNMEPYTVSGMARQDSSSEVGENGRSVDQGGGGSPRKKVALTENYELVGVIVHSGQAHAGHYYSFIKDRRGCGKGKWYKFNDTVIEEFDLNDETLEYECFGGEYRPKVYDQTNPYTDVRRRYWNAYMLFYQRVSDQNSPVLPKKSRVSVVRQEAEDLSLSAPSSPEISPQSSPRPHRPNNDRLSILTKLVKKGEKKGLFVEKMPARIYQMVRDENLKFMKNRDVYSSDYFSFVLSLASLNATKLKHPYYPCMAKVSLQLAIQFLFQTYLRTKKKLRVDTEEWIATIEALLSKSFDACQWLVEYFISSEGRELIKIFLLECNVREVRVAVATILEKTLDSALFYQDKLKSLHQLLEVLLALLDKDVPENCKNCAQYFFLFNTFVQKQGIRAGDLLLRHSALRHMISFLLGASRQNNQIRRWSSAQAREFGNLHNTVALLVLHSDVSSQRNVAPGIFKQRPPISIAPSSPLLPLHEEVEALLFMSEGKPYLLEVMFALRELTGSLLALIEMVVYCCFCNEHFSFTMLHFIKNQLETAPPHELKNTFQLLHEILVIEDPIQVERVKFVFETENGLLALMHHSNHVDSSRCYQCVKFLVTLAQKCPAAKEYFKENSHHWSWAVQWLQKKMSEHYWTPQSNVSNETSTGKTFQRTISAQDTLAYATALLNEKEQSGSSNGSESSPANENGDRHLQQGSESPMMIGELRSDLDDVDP

Cc1cc(Cl)ccc1NC(=O)CCl
inactive: USP16 -0.157 | USP19 -0.055 | USP24 -0.224 | USP25 -0.208 | USP28 -0.682

Source: the supplement of paper PMC11732987, “Enantioselective OTUD7B fragment discovery through chemoproteomics screening and high-throughput optimisation” (Communications Chemistry, 2025)
